# Laboratory results published in PubChem BioAssay (NCATS).
# Inconclusive results are not listed. Where a call stands in place of a potency, no number is given. Active and inactive are the calls of the source. Unless noted, the call rests on the fitted dose curve; in most records, active means well fitted curve in the direction sought with a large enough effect; inconclusive means small, poorly fitted or top-dose-only effect, or another doubt; inactive means no such curve, though single readings can be large; an effect the other way counts as inactive or inconclusive.
# Legend:
# [1] = target: Cytochrome P450 1A2 (Homo sapiens) (UniProt P05177); test: p450-cyp1a2 (AID 410; calls by dose curve; further: potency means the concentration at half of the fitted maximal effect)
# How it was run: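 20nM CYP1A2, 100uM Luciferin-ME (=Km), 100mM KPO4; cpd 10 min RT; +NADPH regen, 60 min RT; stop/detect 20 min; luminescence. Normalized to furafylline 57 uM = full inhibition.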
# [2] = target: Mitogen-activated protein kinase 10 (Mus musculus) (UniProt Q61831); test: JNK3 AlphaScreen Assay (AID 530; active means well fitted curve in either direction with a large enough effect, not every such curve was filed as active;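 further: kinase came from lysate of stimulated human HepG2 cells; signal reports phosphorylation of biotinylated GST-cJun 1-79 at Ser73 with 10 µM ATP; series mostly up to about 57 µM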)
# How it was run: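 Biotinylated GST-cJun(1-79) served as substrate for JNK3 in HepG2 lysates stimulated with IL-1beta and TNF-alpha. ATP was 10 uM final, pH 7.6. Ser73 phosphorylation was quantified by AlphaScreen (680 nm excitation).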
# [3] = target: 3',5'-cyclic-AMP phosphodiesterase 4B (Homo sapiens) (UniProt Q07343); test: qHTS Assay for Inhibitors of PDE-IV (AID 607; active means well fitted activation curve with a large enough effect in the main read-out, with a control signal flat, not every such curve was filed as active; further: potency means the concentration at half of the fitted maximal effect)
# How it was run: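 ACTOne HEK293 cells carry a modified cAMP-gated CNG channel and express endogenous PDE4; plated 1000 cells/well, compounds up to 22.9 uM final. Membrane-potential dye fluorescence (ex 535/em 590) was read; parental cells received 10 uM forskolin + 100 uM RO 20-1724.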
# [4] = target: Cytochrome P450 3A4 (Homo sapiens) (UniProt P08684); test: qHTS Assay for Activators of Cytochrome P450 3A4 (AID 885); further: nearly all actives have a fitted effect of over 65% in size
# How it was run: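 CYP3A4 activity: Luciferin-PPXE O-dealkylation, 25uM substrate, 200mM KPO4, RT throughout. Read-out is luciferase luminescence; higher values reflect activation.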
# [5] = target: Cytochrome P450 3A4 (Homo sapiens) (UniProt P08684); test: qHTS Assay for Inhibitors and Substrates of Cytochrome P450 3A4 (AID 884); further: nearly all actives have a fitted effect of over 50% in size; further: potency means the concentration at half of the fitted maximal effect
# How it was run: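 Luminescent readout of luciferin produced by CYP3A4 (20 nM) dealkylation of Luciferin-PPXE, 25 uM (its KM). NADPH-driven reaction ran 60 min at RT after 10 min compound preincubation; data scaled to 57 uM ketoconazole as 100% inhibition.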
# [6] = target: Cytochrome P450 2D6 (Homo sapiens) (UniProt P10635); test: qHTS Assay for Inhibitors and Substrates of Cytochrome P450 2D6 (AID 891); further: nearly all actives have a fitted effect of over 60% in size; further: potency means the concentration at half of the fitted maximal effect
# How it was run: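 Luminescent read-out of luciferin formed by 5 nM human CYP2D6 demethylating 30 uM Luciferin-ME EGE (Km level) over 60 min at room temperature after NADPH regeneration addition. Data normalized to full inhibition by 1.43 uM quinidine.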
# [7] = target: Cytochrome P450 2C19 (Homo sapiens) (UniProt P33261); test: qHTS Assay for Inhibitors and Substrates of Cytochrome P450 2C19 (AID 899); further: nearly all actives have a fitted effect of over 60% in size; further: potency means the concentration at half of the fitted maximal effect
# How it was run: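 NADPH-dependent conversion of Luciferin-H EGE (10uM, at KM) by 5nM enzyme in 50mM KPO4, 60 min at 37C following 10 min compound preincubation. Stopped with luciferin detection buffer; luminescence read after 20 min.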
# [8] = target: Cytochrome P450 2C9 (Homo sapiens) (UniProt P11712); test: qHTS Assay for Inhibitors and Substrates of Cytochrome P450 2C9 (AID 883); further: nearly all actives have a fitted effect of over 60% in size; further: potency means the concentration at half of the fitted maximal effect
# How it was run: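 A luminogenic readout tracked human CYP2C9 (10nM) converting deoxyluciferin (100uM, at KM) in 25mM KPO4 during 60 min at 37C with regenerated NADPH. Values normalized to 57uM sulphaphenazole as complete inhibition.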
# Sequence of Cytochrome P450 2C9 (Homo sapiens) (P11712 whole entry, looked up): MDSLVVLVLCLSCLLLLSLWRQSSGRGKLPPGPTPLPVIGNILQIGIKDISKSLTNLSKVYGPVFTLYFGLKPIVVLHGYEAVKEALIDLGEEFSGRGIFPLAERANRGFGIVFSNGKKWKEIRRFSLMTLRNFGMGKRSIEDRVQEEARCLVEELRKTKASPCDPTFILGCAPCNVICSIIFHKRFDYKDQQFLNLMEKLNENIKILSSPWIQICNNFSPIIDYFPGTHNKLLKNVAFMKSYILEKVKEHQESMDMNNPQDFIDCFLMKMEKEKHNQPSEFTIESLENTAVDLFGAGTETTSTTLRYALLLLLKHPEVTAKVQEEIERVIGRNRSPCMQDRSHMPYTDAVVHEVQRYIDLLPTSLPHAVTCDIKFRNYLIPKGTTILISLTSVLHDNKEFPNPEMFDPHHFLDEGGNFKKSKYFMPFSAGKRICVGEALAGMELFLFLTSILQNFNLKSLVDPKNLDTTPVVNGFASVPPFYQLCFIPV
# Sequence of Cytochrome P450 3A4 (Homo sapiens) (P08684 whole entry, looked up): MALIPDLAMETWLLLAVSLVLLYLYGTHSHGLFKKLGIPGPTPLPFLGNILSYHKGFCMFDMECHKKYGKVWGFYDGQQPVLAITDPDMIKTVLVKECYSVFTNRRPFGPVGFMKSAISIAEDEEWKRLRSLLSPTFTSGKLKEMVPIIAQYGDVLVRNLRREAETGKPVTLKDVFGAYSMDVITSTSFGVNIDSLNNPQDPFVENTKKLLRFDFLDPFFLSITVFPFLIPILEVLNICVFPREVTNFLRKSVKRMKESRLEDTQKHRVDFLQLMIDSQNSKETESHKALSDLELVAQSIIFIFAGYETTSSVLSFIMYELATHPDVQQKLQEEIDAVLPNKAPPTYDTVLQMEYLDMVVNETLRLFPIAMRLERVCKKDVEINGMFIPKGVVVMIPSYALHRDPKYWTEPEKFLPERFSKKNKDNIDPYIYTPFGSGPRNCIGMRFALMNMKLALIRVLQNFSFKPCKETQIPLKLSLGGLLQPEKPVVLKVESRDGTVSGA
# Sequence of Cytochrome P450 2C19 (Homo sapiens) (P33261 whole entry, looked up): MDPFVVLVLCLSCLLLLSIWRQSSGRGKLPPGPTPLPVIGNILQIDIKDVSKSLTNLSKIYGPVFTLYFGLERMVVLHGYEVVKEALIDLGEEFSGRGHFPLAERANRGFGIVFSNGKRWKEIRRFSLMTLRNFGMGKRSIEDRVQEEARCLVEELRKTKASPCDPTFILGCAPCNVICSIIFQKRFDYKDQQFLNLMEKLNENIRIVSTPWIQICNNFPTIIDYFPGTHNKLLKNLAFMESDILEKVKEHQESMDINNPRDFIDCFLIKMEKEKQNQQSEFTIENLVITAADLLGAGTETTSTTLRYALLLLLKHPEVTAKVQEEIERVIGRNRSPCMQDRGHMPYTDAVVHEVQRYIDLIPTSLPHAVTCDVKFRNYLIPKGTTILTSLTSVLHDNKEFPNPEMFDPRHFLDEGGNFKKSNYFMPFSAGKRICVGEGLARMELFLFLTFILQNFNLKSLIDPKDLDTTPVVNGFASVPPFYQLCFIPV
# Sequence of Cytochrome P450 2D6 (Homo sapiens) (P10635 whole entry, looked up): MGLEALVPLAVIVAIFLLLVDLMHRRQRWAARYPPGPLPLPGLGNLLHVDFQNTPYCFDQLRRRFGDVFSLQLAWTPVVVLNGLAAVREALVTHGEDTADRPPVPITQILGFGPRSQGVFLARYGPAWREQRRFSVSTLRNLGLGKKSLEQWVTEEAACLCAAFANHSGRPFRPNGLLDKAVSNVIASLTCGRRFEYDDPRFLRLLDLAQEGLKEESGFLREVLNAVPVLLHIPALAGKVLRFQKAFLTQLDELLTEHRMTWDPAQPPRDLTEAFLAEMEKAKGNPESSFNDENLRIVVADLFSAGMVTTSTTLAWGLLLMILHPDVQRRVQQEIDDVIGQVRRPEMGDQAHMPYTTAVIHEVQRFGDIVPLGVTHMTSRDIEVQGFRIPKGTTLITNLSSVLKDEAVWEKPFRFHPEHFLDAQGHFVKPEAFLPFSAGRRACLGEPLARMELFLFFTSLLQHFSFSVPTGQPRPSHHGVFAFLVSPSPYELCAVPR
# Sequence of 3',5'-cyclic-AMP phosphodiesterase 4B (Homo sapiens) (Q07343 whole entry, looked up): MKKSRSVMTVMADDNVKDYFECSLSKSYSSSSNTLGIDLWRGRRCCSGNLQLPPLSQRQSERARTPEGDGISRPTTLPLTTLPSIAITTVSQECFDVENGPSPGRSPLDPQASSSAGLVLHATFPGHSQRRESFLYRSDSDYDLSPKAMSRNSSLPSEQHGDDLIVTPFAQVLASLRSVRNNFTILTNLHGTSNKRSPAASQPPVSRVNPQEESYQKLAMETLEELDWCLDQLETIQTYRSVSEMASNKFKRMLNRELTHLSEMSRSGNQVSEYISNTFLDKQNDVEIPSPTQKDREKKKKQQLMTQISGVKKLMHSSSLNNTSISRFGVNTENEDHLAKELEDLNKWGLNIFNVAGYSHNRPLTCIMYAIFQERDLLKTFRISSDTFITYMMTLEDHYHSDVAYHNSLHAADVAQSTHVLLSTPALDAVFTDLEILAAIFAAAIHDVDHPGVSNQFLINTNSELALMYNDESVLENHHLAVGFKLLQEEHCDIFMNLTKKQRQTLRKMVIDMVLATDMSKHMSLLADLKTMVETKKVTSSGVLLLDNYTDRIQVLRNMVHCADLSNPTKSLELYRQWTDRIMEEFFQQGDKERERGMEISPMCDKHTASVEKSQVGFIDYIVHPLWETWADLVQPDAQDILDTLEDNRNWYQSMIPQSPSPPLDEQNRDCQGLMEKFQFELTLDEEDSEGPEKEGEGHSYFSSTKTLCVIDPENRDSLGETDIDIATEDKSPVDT
# Sequence of Cytochrome P450 1A2 (Homo sapiens) (P05177 whole entry, looked up): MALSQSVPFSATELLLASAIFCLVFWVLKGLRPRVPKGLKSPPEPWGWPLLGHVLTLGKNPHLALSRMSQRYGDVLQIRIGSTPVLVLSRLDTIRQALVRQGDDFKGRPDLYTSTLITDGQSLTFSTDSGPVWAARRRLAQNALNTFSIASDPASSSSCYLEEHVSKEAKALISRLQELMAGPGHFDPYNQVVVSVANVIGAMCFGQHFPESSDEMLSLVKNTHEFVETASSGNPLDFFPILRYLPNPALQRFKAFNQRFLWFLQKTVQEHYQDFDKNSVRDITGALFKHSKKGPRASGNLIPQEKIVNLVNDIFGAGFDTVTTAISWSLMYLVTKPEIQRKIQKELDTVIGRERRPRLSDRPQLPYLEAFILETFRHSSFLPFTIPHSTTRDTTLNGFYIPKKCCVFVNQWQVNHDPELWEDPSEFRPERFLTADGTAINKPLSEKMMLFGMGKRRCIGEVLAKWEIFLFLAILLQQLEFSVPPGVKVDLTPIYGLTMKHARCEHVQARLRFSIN
SMILES,Potency [1],Potency [2],Potency [3],Potency [4],Potency [5],Potency [6],Potency [7],Potency [8]
C#CCCCC(=S)Nc1ccccc1,12.6 µM (active),inactive,inactive,inactive,–,–,–,–
COC(=O)C1(Cc2ccccc2)C2c3cc(C(=O)N4CCCC4)n(Cc4ccc(OC(F)(F)F)cc4)c3CC2CN1C(=O)c1ccccc1 (centres undefined),inactive,inactive,inactive,inactive,3.16 µM (active),–,–,–
COC(=O)C1CC1C(NC(=O)[C@@H]1CCCN1)c1ccccc1 (some centres undefined),15.8 µM (active),inactive,inactive,inactive,–,–,–,–
COC(=O)[C@@]1(Cc2ccc(F)cc2)[C@H]2c3cc(C(=O)N4CCCC4)n(Cc4c(CO)[nH]cc(C)c4=O)c3C[C@H]2CN1C(=O)c1ccccc1,20 µM (active),inactive,inactive,inactive,2 µM (active),–,–,–
COc1ccc(COC2OC[C@]3(C)[C@H]4C5=C(CN3C(=O)OC(C)(C)C)[C@H](C)C(CO)C(CO)C5CC[C@@H]24)cc1 (some centres undefined),inactive,inactive,inactive,inactive,7.94 µM (active),–,–,–
CC(C)c1cccc2nc3c(c([Si](C)(C)C)c12)Cn1c-3cccc1=O,15.8 µM (active),inactive,inactive,inactive,–,–,–,–
C[C@@H](C(=O)NCc1ccccn1)[C@H]1C[C@]1(C)[C@H](NC(=O)OCc1ccccc1)c1ccccc1,25.1 µM (active),inactive,inactive,inactive,5.01 µM (active),12.6 µM (active),2 µM (active),–
COC(=O)Cn1c(C(=O)N2CCCC2)cc2c1C[C@H]1CN(C(=O)c3ccccc3)[C@@](Cc3ccc(F)cc3)(C(=O)OC)[C@@H]21,15.8 µM (active),inactive,inactive,inactive,3.16 µM (active),–,–,–
COC(=O)[C@@]1(Cc2ccc(F)cc2)[C@@H]2[C@@H](CC(=O)[C@H]2CC(=O)C(=O)N2CCCC2)CN1C(=O)c1ccccc1,inactive,inactive,inactive,inactive,1.58 µM (active),–,–,–
COCC1C2CC[C@H]3C(OCc4ccc(F)cc4C(F)(F)F)OC[C@]4(C)[C@H]3C2=C(CN4C(=O)OC(C)(C)C)[C@H](C)C1COC (some centres undefined),31.6 µM (active),inactive,inactive,inactive,–,–,–,–
CC1=C(C(=O)OCc2ccccc2)C(c2ccc(Cl)cc2)NC(=O)N1CCCCCC(=O)O (centres undefined),25.1 µM (active),inactive,inactive,inactive,–,–,–,–
C[C@@H](C(=O)Nc1ccc2ccccc2c1)[C@H]1C[C@]1(C)[C@H](NS(=O)(=O)c1ccc2ccccc2c1)c1ccccc1,inactive,inactive,inactive,inactive,7.94 µM (active),3.16 µM (active),0.251 µM (active),–
COC(=O)[C@@H]1C[C@H]1[C@@H](NC(=O)c1cnccn1)c1ccccc1,12.6 µM (active),inactive,inactive,inactive,–,–,–,–
CC1(C)C(=O)C(c2ccccc2)=C2CN3C(=O)N(CCc4ccccc4)C(=O)C3(Cc3ccc(F)cc3)C=C21 (centres undefined),15.8 µM (active),inactive,inactive,inactive,3.16 µM (active),–,–,–
COC(=O)[C@@]1(Cc2ccccc2)[C@H]2c3cc(C(=O)N4CCCC4)n(Cc4ccc(S(C)(=O)=O)cc4)c3C[C@H]2CN1C(=O)c1ccccc1,inactive,inactive,inactive,inactive,3.16 µM (active),–,–,–
CC[C@H]1C2=C3C(CC[C@H]4C(OCc5ccc(F)cc5C(F)(F)F)OC[C@](C)([C@@H]34)N(C(=O)OC(C)(C)C)C2)C2COC(=O)OCC21 (some centres undefined),inactive,inactive,inactive,inactive,–,–,–,–
COC(=O)[C@@]1(Cc2ccc(OC)cc2)[C@H]2c3cc(C(=O)N4CCCC4)n(Cc4ccc(C(F)(F)F)nc4)c3C[C@H]2CN1C(=O)c1ccccc1,inactive,inactive,inactive,inactive,3.16 µM (active),–,–,–
COC(=O)C1(Cc2ccccc2)C=C2C(=C(C(C)C)C(=O)C2C)CN1 (centres undefined),15.8 µM (active),inactive,inactive,inactive,7.94 µM (active),–,–,–
COC(=O)[C@@]1(Cc2ccc(F)cc2)[C@@H]2[C@@H](CC(=O)[C@H]2CC(=O)C(=O)N(C)C)CN1C(=O)c1ccccc1,inactive,inactive,inactive,inactive,6.31 µM (active),–,–,–
COC(=O)[C@@]1(Cc2ccc(F)cc2)[C@@H]2C(=CC(=O)[C@H]2CC(=O)C(=O)N2CCCC2)CN1C(=O)c1ccccc1,inactive,inactive,inactive,inactive,–,–,–,–
COC(=O)[C@@]1(Cc2ccccc2)[C@H]2c3cc(C(=O)N4CCCC4)n(Cc4nc5ccccc5[nH]4)c3C[C@H]2CN1C(=O)c1ccccc1,12.6 µM (active),inactive,inactive,inactive,1.26 µM (active),7.94 µM (active),–,–

SMILES,Potency [1],Potency [2],Potency [3],Potency [4],Potency [5],Potency [6],Potency [7],Potency [8]
C[C@@H](C(=O)Nc1ccc2ccccc2c1)[C@@H]1C[C@@]1(C)[C@@H](NC(=O)OCc1ccccc1)c1ccccc1,15.8 µM (active),inactive,inactive,inactive,7.94 µM (active),–,3.16 µM (active),–
COC(=O)[C@H]1C[C@@H]1[C@H](NC(=O)c1ccccc1)c1ccccc1,15.8 µM (active),inactive,inactive,–,inactive,–,7.94 µM (active),–
COC(=O)C1CC1C(NC(=O)[C@H]1CCCCN1)c1ccccc1 (some centres undefined),inactive,inactive,inactive,inactive,–,–,–,–
Cc1cc(CNC(=O)[C@@H]2C[C@H]2[C@@H](NP(=O)(c2ccccc2)c2ccccc2)c2ccccc2)nn1C,inactive,inactive,inactive,inactive,0.398 µM (active),–,–,–
CC(=O)N[C@H](c1ccccc1)[C@@]1(C)C[C@@H]1[C@@H](C)C(=O)Nc1ccc2ccccc2c1,15.8 µM (active),inactive,inactive,inactive,7.94 µM (active),2 µM (active),5.01 µM (active),–
CC1=C(C(=O)OCc2ccccc2)C(c2ccc([N+](=O)[O-])cc2)NC(=O)N1CCCCCC(=O)O (centres undefined),15.8 µM (active),inactive,inactive,inactive,–,–,–,–
C=C1C(=O)C=C2CN(C(=O)c3ccccc3)[C@@](Cc3ccc(OC)cc3)(C(=O)OC)[C@@H]12,15.8 µM (active),inactive,1.58 µM (active),inactive,1.58 µM (active),–,–,–
C[C@@H](C(=O)Nc1ccc2ccccc2c1)[C@H]1C[C@]1(C)[C@H](NS(=O)(=O)c1ccc(-c2ccccc2)cc1)c1ccccc1,–,–,–,–,–,2 µM (active),–,–
C[C@@H](C(=O)NCc1ccccn1)[C@@H]1C[C@@]1(C)[C@@H](NC(=O)OCc1ccccc1)c1ccccc1,20 µM (active),inactive,inactive,inactive,–,–,2.51 µM (active),–
O=C(Cc1ccccc1I)Nc1ccccc1,12.6 µM (active),inactive,inactive,–,–,–,6.31 µM (active),–
S=C(Nc1ccccc1)Nc1ccccc1C#Cc1ccccc1,0.501 µM (active),inactive,–,inactive,–,–,3.16 µM (active),3.98 µM (active)
CC(C)C[C@@H](CC(=O)N[C@@H](CCC(=O)O)CC(=O)O)NC(=O)[C@@H]1CCCC[C@H]1NC(=O)C[C@H](CCCN)NC(=O)C[C@H](Cc1c[nH]c2ccccc12)NC(=O)[C@@H]1CNCC[C@H]1N,inactive,inactive,–,–,–,inactive,inactive,inactive
CCCC[C@@H]1C[C@H]1C(NC(=O)c1ccco1)c1ccc(-c2ccccc2)cc1 (some centres undefined),5.01 µM (active),inactive,–,inactive,–,–,–,3.16 µM (active)
C[C@@H](C(=O)Nc1ccc2ccccc2c1)[C@@H]1C[C@@]1(C)[C@@H](NC(=O)c1cnccn1)c1ccccc1,12.6 µM (active),inactive,–,inactive,–,–,–,0.0631 µM (active)
COC(=O)[C@H](C)[C@@H]1C[C@@]1(C)[C@@H](NC(=O)OCc1ccccc1)c1ccccc1,15.8 µM (active),inactive,–,inactive,–,–,0.316 µM (active),5.01 µM (active)
C[C@@H](C(=O)O)[C@H]1C[C@]1(C)[C@H](NC(=O)OCc1ccccc1)c1ccccc1,inactive,inactive,inactive,inactive,–,–,7.94 µM (active),–
CCCC[C@@H]1C[C@H]1C(NC(=O)c1ccco1)c1ccc(C(=O)OC)cc1 (some centres undefined),3.98 µM (active),inactive,–,inactive,–,–,–,0.794 µM (active)
CNC(=O)[C@H](C)[C@H]1C[C@]1(C)[C@H](NC(=O)OCc1ccccc1)c1ccccc1,20 µM (active),inactive,–,inactive,2 µM (active),–,–,–
CCCC[C@@H]1C[C@H]1C(NC(=O)c1ccccc1)c1ccccc1C(F)(F)F (some centres undefined),10 µM (active),inactive,–,inactive,–,–,0.501 µM (active),1.26 µM (active)
COC(=O)[C@@H]1C[C@H]1[C@@H](NC(=O)OCc1ccccc1)c1ccccc1,0.2 µM (active),inactive,–,–,–,–,2.51 µM (active),20 µM (active)
CCC[C@@H]1C[C@@]1(CCC)C(NC(=O)c1ccco1)c1ccc(Cl)cc1 (some centres undefined),25.1 µM (active),inactive,inactive,inactive,–,3.98 µM (active),3.16 µM (active),–
